TRPV1 agonist: human TRPV1 agonism; activation, % at 8.33 µM; TRPV1-expressing cells, Fluo-8 calcium influx, agonist mode; hit rate 0.19% among 320,000; in the data active = activation above about 80%; inconclusive = between about 30% and that limit
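Cells expressing TRPV1 were dye-loaded with Fluo-8 and read kinetically: 10 s baseline, 3 min after compound (agonist portion), then 2 min after EC20 capsaicin (allosteric enhancer portion). Calcium-bound dye fluorescence at 480/520 nm.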
TRPV1 potentiator: potentiators of human vanilloid receptor 1 (TRPV1); Q8NER1; TRPV1-expressing cells, Fluo-8 calcium influx, capsaicin EC20 potentiation; potentiation, % at 8.33 µM; hit rate 0.02% among 320,000; AID 540277; in the data active = potentiation above about 80%; inconclusive = between about 30% and that limit
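Cells expressing TRPV1 were dye-loaded with Fluo-8 and read kinetically: 10 s baseline, 3 min after compound (agonist portion), then 2 min after EC20 capsaicin (allosteric enhancer portion). Calcium-bound dye fluorescence at 480/520 nm.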
uPA surface inh: inhibitors of cell surface uPA generation; cell surface uPA generation assay, qHTS; Potency, µM (top dose mostly 38.3 µM), usual class: inhibitors; hit rate 0.31% among 330,000; AID 540303; active = well fitted inhibition curve with a large enough effect; inconclusive = small, poorly fitted or top-dose-only effect; inactive = no such curve, though single readings can be large or run the other way; tested in mouse RAW 264.7 cells; note: nearly all actives have a fitted effect of over 55% in size
VP16 counter: Gal4-VP16 reporter inhibition counter-screen; Drosophila S2 Gal4-VP16 UAS-luciferase, luminescence, 20 h; Potency, µM (titrated, usually from 53.6 µM), hits mostly inhibitors; hit rate 3.5% among 310,000;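 note: Gal4-VP16 expression switched on by copper sulfate through the metallothionein promoter; nearly all actives have a fitted effect of over 50% in size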
RORgamma inh: inhibitors of mouse ROR gamma transcriptional activity; Potency, µM (top dose mostly 53.6 µM), hits mostly inhibitors; AID 2551; Drosophila S2 Gal4-RORgamma UAS-luciferase reporter, 20 h; hit rate 5.4% among 310,000; note: nearly all actives have a fitted effect of over 60% in size
Target sequence (P51450 whole entry, looked up, the tested form may be a part): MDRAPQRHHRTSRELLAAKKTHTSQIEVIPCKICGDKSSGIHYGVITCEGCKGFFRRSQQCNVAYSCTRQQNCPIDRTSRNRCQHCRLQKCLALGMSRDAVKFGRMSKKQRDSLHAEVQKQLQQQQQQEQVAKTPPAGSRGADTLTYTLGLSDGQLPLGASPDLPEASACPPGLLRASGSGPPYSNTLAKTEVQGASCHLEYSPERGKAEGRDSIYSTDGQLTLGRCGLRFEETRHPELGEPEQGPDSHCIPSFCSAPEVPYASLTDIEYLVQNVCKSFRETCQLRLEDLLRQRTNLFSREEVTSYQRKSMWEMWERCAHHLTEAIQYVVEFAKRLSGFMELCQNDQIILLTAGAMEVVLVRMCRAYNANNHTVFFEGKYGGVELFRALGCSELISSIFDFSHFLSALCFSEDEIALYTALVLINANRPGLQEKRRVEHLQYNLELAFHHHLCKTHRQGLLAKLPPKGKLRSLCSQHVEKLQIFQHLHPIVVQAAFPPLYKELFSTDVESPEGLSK
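Compounds are pin-transferred onto Drosophila Schneider cells expressing a copper-inducible Gal4–ROR gamma transactivation domain fusion. After 1 hr, copper sulfate is added to 700 uM final; luciferase is read 20 hr later.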
Each line names hits and unclear results; the compound was inactive in the other large screens. Rows were chosen to be rich in hits. Some 5.8% of all compounds tested hit in one or more screens of this group. Unless noted, calls come from the whole dose curve; as a rule, active = well fitted curve in the direction sought with a large enough effect; inconclusive = small, poorly fitted or top-dose-only effect, or another doubt; inactive = no such curve, though single readings can be large; an effect the other way counts as inactive or inconclusive.

COc1ccc(CNc2ccc3c(c2)ncn3-c2ccccc2OC)cc1	VP16 counter inconclusive, RORgamma inh 17.8µM
Cc1cc(-c2csc(NC(=O)c3ccc(S(=O)(=O)N(C)C)cc3)n2)c(C)n1-c1ccccc1	none
CC1(C)CC[C@]2(C(=O)O)C(O)C[C@@]3(C)C(=CCC4[C@@]5(C)CCC(O)C(C)(C)C5CC[C@@]43C)C2C1 (some centres not stated)	RORgamma inh 1.41µM (no result: TRPV1 agonist, TRPV1 potentiator, uPA surface inh)
Cc1cc(C(=O)CS(=O)(=O)c2ccc(F)cc2)cc(C)c1O	none
O=C(O)Cn1c(=O)c2c3c(sc2n(Cc2ccc(Cl)cc2Cl)c1=O)CCCC3	none
O=c1[nH]c(SCc2nc3ccccc3n2Cc2ccccc2)nc2ccccc12	VP16 counter inconclusive, RORgamma inh 4.5µM
COc1cccc([C@@H]2Oc3ccc(Br)cc3C[C@H]2OC(=O)NS(=O)(=O)c2ccc(F)cc2)c1	none (no result: TRPV1 agonist, TRPV1 potentiator, uPA surface inh)
CCOc1cc2[nH]c(=S)n(CCCN(CC)CC)c(=O)c2cc1OCC	none
O=C(Nc1ccc(Cl)cc1)Nc1ccc(N2CCOCC2)cc1	TRPV1 potentiator inconclusive
C=CCOn1c(-n2nc(C)cc2C)nc2ccccc2c1=O	RORgamma inh inconclusive
N#CCCn1cc(/C=N/NC(N)=S)c(-c2ccccc2)n1	VP16 counter 7.1µM, RORgamma inh 6.3µM
CC1(C)C[C@](C)(C(=O)c2ccccc2)C=C1c1ccccc1	none (no result: TRPV1 agonist, TRPV1 potentiator, uPA surface inh)
Brc1ccc(/C=N/Nc2nncc(-c3ccccc3)n2)o1	RORgamma inh 3.5µM (no result: uPA surface inh)
Cc1cc2n(n1)SC(Nc1ccc(F)c(Cl)c1)N2 (configuration not stated)	VP16 counter 1.12µM, RORgamma inh 0.631µM (no result: uPA surface inh)
CC(C)CC(=O)NC(=S)N1CCN(c2ccc([N+](=O)[O-])cc2Cl)CC1	uPA surface inh inconclusive, VP16 counter inconclusive, RORgamma inh 3.5µM
C=CCn1c(=O)c2ccccc2n2nnc(C(=O)OCC)c12	none
Cc1sc2ncn(/N=C/c3cn(-c4ccccc4)nc3-c3ccccc3)c(=O)c2c1C	none (no result: uPA surface inh, VP16 counter, RORgamma inh)
Cc1ccc2nc(-c3cccc(N)c3)[nH]c2c1	VP16 counter 8.9µM, RORgamma inh 7.9µM
O=C(NC(=S)Nc1ccc(N2CCOCC2)cc1)c1ccc(Cl)cc1	VP16 counter 7.1µM, RORgamma inh 4µM
COC(=O)C1=NN(C(=O)c2ccc(Cl)cc2)C(O)(c2ccccc2)C1 (configuration not stated)	VP16 counter inconclusive, RORgamma inh inconclusive
COc1cc(C2CC(=O)OC3=C2C(=O)CC(C)(C)C3)cc(OC)c1OC (configuration not stated)	none
Cc1ccc(NC(=O)CCC(=O)NNC(=O)/C=C/C(=O)O)c(C)c1	VP16 counter inconclusive
Cn1c(=O)c(-c2ccc(Cl)cc2)nc2cnc(N3CCOCC3)nc21	none (no result: TRPV1 agonist, TRPV1 potentiator, uPA surface inh)
COc1ccc(N(CC(=O)Nc2ccc(F)cc2F)S(=O)(=O)c2c(C)nn(C)c2C)cc1	none
COc1cc2nc(CN(C)Cc3ccc(C(C)(C)C)cc3)[nH]c(=O)c2cc1OC	uPA surface inh 3.5µM
CCN(CC)C(=O)c1ccc2c(=O)n(CCOC)c(=S)[nH]c2c1	none
Cc1ccc2[nH]c3c(N4CCc5ccccc5C4)ncnc3c2c1	TRPV1 agonist inconclusive, VP16 counter 3.16µM, RORgamma inh inconclusive
Fc1cccc2sc(Nc3nnc(-c4ccco4)o3)nc12	RORgamma inh 0.13µM
Cc1ccc2c(Cl)cc(Cl)c(OCC(=O)Nc3cccc(S(=O)(=O)N(C)C)c3)c2n1	VP16 counter 10µM, RORgamma inh 5µM
Cc1cc(C)nc(NC(=S)Nc2ccc(Br)cc2Cl)c1	VP16 counter inconclusive, RORgamma inh 0.562µM
CC(C)c1ccc(Nc2nnc(SCC(=O)Nc3ncc(S(=O)(=O)c4ccc([N+](=O)[O-])cc4)s3)s2)cc1	uPA surface inh inconclusive, RORgamma inh 10µM
NC[C@@H]1O[C@H](OC2[C@@H](CO)O[C@@H](OC3[C@H](O)[C@H](N)C[C@H](N)[C@H]3OC3O[C@H](CO)[C@@H](O)[C@H](O)[C@@H]3N)[C@H]2O)C(N)[C@H](O)[C@@H]1O (some centres not stated)	none (no result: TRPV1 agonist, TRPV1 potentiator, uPA surface inh)
CC(C)(C)c1ccc(OCCCC(=O)N2CCOCC2)cc1	TRPV1 agonist 85, VP16 counter 11µM, RORgamma inh inconclusive
COCc1cc(=O)n2[nH]cc(-c3ccccc3)c2n1	VP16 counter 10µM, RORgamma inh 13µM
Cc1cccc(Nc2nc(CC(=O)O)cs2)c1	VP16 counter inconclusive, RORgamma inh inconclusive
COc1cc(/C=C2\SC(c3ccc(C)cc3)=NC2=O)ccc1O	VP16 counter 10µM, RORgamma inh 14µM
CCc1nnc(N2C(=N)SCC2=O)s1	VP16 counter 13µM, RORgamma inh 1.4µM
CN1CCN(c2ccc(NC(=O)COc3cccc4ccccc34)cc2)CC1	RORgamma inh inconclusive
COc1ccc(C(=O)NC(=S)Nc2ccc(CN3CCOCC3)cc2)cc1	VP16 counter inconclusive, RORgamma inh 11µM
C=CCOc1ccc(CNn2cn[nH]c2=S)cc1OC	none
N#CCCn1cc(/C=N/NC(N)=S)c(-c2ccc(Br)cc2)n1	VP16 counter 0.5µM, RORgamma inh 0.22µM
COc1ccc(CNC(=S)Nc2cc(C)ccc2C)cc1	VP16 counter 7.1µM, RORgamma inh 7.9µM
CC1=NN(C(=O)c2ccccc2Br)C(O)(c2ccc(Cl)cc2)C1 (configuration not stated)	VP16 counter 8.91µM, RORgamma inh 3.98µM
Cc1c(C(=O)c2no[n+]([O-])c2C(=O)c2cnn(C)c2C)cnn1C	VP16 counter 8.9µM, RORgamma inh 10µM
Cc1nc(NC(=O)CSc2cc(C)c3ccccc3n2)c(Cl)cc1Cl	VP16 counter inconclusive, RORgamma inh 2.5µM
COc1cc(/C=C2/C(=O)N(C)C(=S)N2C)ccc1OCc1cccc(F)c1	none
CN(CCc1ccccc1)C1CCCN(S(=O)(=O)c2cccc(F)c2)C1 (configuration not stated)	none
O=C1C2CCCN2C(=S)N1C1CCCCC1 (configuration not stated)	none
CO[C@H]1COC(=O)[C@@H](C)COC(=O)[C@H](C)NC(=O)C/C=C\[C@H]1C	none (no result: TRPV1 agonist, TRPV1 potentiator, uPA surface inh)
COc1cc2c(cc1CC=C(C)C)C(=O)C[C@@H](c1ccc(O)cc1)O2	VP16 counter 11µM (no result: TRPV1 agonist, TRPV1 potentiator, uPA surface inh)
S=C(Nc1ccc(Nc2ccccc2)cc1)NN1CCOCC1	RORgamma inh inconclusive
Cc1ccc(N2CCOCC2)c2c1C(=O)c1ccccc1C2=O	none
CCC(Oc1ccccc1)C(=O)Nc1nc2ccccc2[nH]1 (configuration not stated)	VP16 counter inconclusive, RORgamma inh 10µM
C/C(CC(=O)Nc1ccc(N(C)C)cc1)=N\NC(=O)c1ccc(C(C)(C)C)cc1	VP16 counter 4µM, RORgamma inh inconclusive
CC1(C)Cc2ccccc2C(NNC(=O)c2ccccn2)=N1	VP16 counter 0.1µM, RORgamma inh 0.0501µM
O=C(Nc1ccccc1Cc1ccccc1)c1ccccc1NS(=O)(=O)c1ccc(Cl)s1	uPA surface inh inconclusive, VP16 counter 13µM, RORgamma inh inconclusive
CSc1nc(N)c2ncn([C@H]3O[C@H](COP(=O)(O)OP(=O)(O)O)[C@@H](O)[C@@H]3O)c2n1	none (no result: TRPV1 agonist, TRPV1 potentiator, uPA surface inh)
COc1ccccc1CNC(=O)CCc1nc2ccccc2c(=O)[nH]1	none
Cc1nc2c(c(C)nn2-c2ccccc2)c(C)c1CCC(=O)Nc1ccc(CN2CCCC2)cc1	TRPV1 agonist inconclusive
